# In PMC4336329 (PLoS ONE, 2015):
# In all, about 310,000 compounds went through this assay and about 14,000 (4.5%) showed an effect of 50% or more. Effects have a minus sign here. What follows is part of a selection rich in strong results, with near analogues and random picks from the rest.
# Molecular target: human ether-à-go-go-related gene (hERG) potassium channel (human, UniProt Q12809)
# Test: primary screen, population patch clamp on CHO cells stably expressing hERG; higher = less effect of the substance
# 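Further: peak tail current of the secondary pulse compared with the same well before compound.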
# Sequence of human ether-à-go-go-related gene (hERG) potassium channel (Q12809 whole entry, looked up): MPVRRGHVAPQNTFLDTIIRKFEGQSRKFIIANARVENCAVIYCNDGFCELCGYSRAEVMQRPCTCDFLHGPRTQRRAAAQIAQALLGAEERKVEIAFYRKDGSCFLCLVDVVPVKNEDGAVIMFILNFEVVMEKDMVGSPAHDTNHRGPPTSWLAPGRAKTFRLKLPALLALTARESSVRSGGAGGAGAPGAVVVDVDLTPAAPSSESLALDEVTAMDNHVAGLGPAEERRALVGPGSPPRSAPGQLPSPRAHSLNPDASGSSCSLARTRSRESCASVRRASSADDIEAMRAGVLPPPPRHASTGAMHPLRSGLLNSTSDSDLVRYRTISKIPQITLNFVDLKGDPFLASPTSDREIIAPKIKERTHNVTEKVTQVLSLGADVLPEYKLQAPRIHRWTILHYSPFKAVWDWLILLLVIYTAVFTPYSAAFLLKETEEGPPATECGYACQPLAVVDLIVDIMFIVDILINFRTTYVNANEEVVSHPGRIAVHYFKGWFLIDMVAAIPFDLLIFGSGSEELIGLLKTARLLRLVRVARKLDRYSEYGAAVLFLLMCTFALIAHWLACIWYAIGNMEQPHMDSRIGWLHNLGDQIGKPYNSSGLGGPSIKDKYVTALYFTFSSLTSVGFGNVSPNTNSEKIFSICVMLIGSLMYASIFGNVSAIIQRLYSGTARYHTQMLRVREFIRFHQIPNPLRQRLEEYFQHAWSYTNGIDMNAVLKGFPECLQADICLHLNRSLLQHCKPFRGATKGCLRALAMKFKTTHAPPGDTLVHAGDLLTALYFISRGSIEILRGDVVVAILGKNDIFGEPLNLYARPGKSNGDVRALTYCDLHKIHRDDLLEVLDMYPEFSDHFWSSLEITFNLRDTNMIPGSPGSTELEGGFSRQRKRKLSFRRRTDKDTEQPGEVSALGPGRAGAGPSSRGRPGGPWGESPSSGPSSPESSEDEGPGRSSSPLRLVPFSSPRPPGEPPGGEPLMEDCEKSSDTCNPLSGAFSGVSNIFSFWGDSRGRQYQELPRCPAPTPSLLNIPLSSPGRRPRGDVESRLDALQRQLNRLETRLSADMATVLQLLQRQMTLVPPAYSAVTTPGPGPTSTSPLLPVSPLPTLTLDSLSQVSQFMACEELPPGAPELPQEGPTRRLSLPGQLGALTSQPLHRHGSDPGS
row,SMILES,"hERG current change (%, negative = inhibition) at 10uM [%]"
1,O=C(CSc1ncccn1)NCc1ccc(Cl)cc1,4.02
2,CCNc1nc2nc3ccc(C)cn3c(=O)c2cc1C(=O)NCC1CCCO1 (stereo not shown),-70.6
3,CCCCSc1nnc(C)c(=O)[nH]1,3.25
4,CCOC(=O)C1(CC)NC(c2ccc(OC)c(OC)c2)C2C(=O)N(c3cccc(C(C)=O)c3)C(=O)C21 (stereo not shown),16.5
5,Cc1c(C)c2ccc(OCC(=O)Nc3ccc(N4CCC(C)CC4)cc3)cc2oc1=O,14.7
6,COc1ccc(-c2oc3ncnc(NCCCN4CCOCC4)c3c2-c2ccc(OC)cc2)cc1,2.49
7,O=C(CN1C(=O)S/C(=C\c2ccc(Cl)cc2)C1=O)NCCCn1ccnc1,-68.2
8,O=C(O)C(=O)O.O=C(c1ccccc1)c1ccc(OCC(O)CNCc2ccc(Cl)cc2)cc1 (stereo not shown),-66.6
9,O=C(CN1CCN(c2ccccc2F)CC1)NCc1ccccc1,-0.288
10,CC#CCN(Cc1ccco1)C(=O)c1ccc(OC2CCN(Cc3ccccn3)CC2)cc1,-60.3
11,Clc1ccc(-c2nnc(-c3ccc(Br)cc3)c(N3CCSCC3)n2)cc1,-11.9
12,Cc1ccc(N2CC(C(=O)Nc3nccs3)CC2=O)cc1 (stereo not shown),-5.15
13,CCS(=O)(=O)Nc1cccc(C(=C2CCCCC2)c2cnc[nH]2)c1,-30.2
14,CC(=O)Nc1ccc(OCCC[n+]2cccc(C(=O)[O-])c2)cc1,12.5
15,Cc1cc(OCCOCCN2CCCC2)ccc1C(C)C,-53.9
16,Cc1ccc(C2CC(c3ccccc3)n3ncnc3N2)cc1 (stereo not shown),-1.18
17,CCN(Cc1cc2cc(C)ccc2[nH]c1=O)C(=O)c1cccc([N+](=O)[O-])c1,-37.9
18,Cc1cccc(-n2c3nc(=O)[nH]c(=O)c-3cc3cc([N+](=O)[O-])ccc32)c1,-35.1
19,COc1ccccc1C(=O)Nc1cccc(NC(=O)c2ccccc2OC)n1,8.14
20,Cc1ccc(-n2nc(C(=O)N3CCOCC3)cc2-c2ccc(Cl)cc2)cc1,-83.3
21,O=S(=O)(N1CCCCC1)N1CCN(c2cc(Cl)ccc2Cl)CC1,15.2
22,Cc1ccc(-c2noc(-c3ccccc3C(=O)N3CCOCC3)n2)cc1,-12.2

row,SMILES,"hERG current change (%, negative = inhibition) at 10uM [%]"
1,O=C(NCc1nnc(SCC(=O)N2CCN(c3ccccc3)CC2)o1)c1ccc(F)cc1,-5.96
2,CN(C)S(=O)(=O)c1cccc(NC(=O)COC(=O)CCC(=O)c2ccc(F)cc2)c1,-36
3,OC1(c2ccc(F)cc2)CSC(=Nc2cccnc2)N1Cc1ccco1 (stereo not shown),-14.2
4,CN(C)c1ccc(C=NCCc2ccc(S(N)(=O)=O)cc2)cc1,6.19
5,COc1ccc(OC)c(Nc2nc(NCc3ccco3)c3ccccc3n2)c1.Cl,-12.2
6,CC(=O)Nc1cccc(OCc2cnc(Cl)s2)c1,11.4
7,O=C(CSCC(=O)N1CCOCC1)Nc1nc(-c2ccccc2)cs1,-14.8
8,CS(=O)(=O)O.Cc1c(O)cccc1C(=O)N[C@@H](CSc1ccccc1)[C@H](O)CN1C[C@H]2CCCC[C@H]2C[C@H]1C(=O)NC(C)(C)C,-4.69
9,O=C(O)c1cccc(NC(=O)C23CC4CC(C2)CC(n2cnc(Cl)n2)(C4)C3)c1,6.02
10,Cc1ccc(NC2c3ccccc3C(=O)N2c2cccnc2)cc1 (stereo not shown),-21.5
11,CCOc1c(C)cnc2c1c(=O)n(Cc1cccc(Cl)c1)c(=O)n2C,-36.1
12,CCSc1nnc(Cn2c(=O)sc3ccccc32)n1-c1ccccc1C,-2.71
13,COc1cccc(C(=O)N2CCN(Cc3ccccc3[N+](=O)[O-])CC2)c1,-14.5
14,CCN(CC)S(=O)(=O)c1ccc(NC2c3ccccc3C(=O)N2CCN2CCOCC2)cc1 (stereo not shown),-37
15,Brc1c(CSc2nc3ccccc3s2)nc2ncccn12,-69.7
16,CCOc1ccc(N2C(=O)CC(N(CCc3ccc(OC)cc3)C(=O)c3cccc(F)c3)C2=O)cc1 (stereo not shown),-63
17,COc1ccc2nc(NC(=O)C3COc4ccccc4O3)sc2c1 (stereo not shown),0.282
18,O=C(Nc1nnc(C2CC2)s1)C1=NN(C2CCS(=O)(=O)C2)C(=O)CC1 (stereo not shown),0.219
19,Cc1cccn2c(CN(C)CC3CCCCO3)c(C(=O)N3CCCCC3)nc12 (stereo not shown),20.9
20,Cc1nc2ncnn2c(C)c1CCC(=O)NCc1ccco1,-6.62
21,Cc1nn(Cc2cccc(C(=O)Nc3ccn(Cc4ccccc4F)n3)c2)c(C)c1[N+](=O)[O-],6.24
